About 5,300 (4.4%) of roughly 120,000 compounds were called active. About 22% were inconclusive and are not listed. Many of the other results were omitted from the sample, so actives are more common in it than they were. Unmarked numbers belong to inactive results. The call rests on the fitted dose curve; in most records, active means well fitted inhibition curve with a large enough effect; inconclusive means small, poorly fitted or top-dose-only effect; inactive means no such curve, though single readings can be large or run the other way.
Assay: qHTS Primary assay for Inhibitors of Plasmodium falciparum Dd2 growth in vitro; further: nearly all actives have a fitted effect of over 65% in size;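 on activity, negative = inhibition: plate controls were DMSO vehicle for no effect and reference drug for full effect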
Conditions: P. falciparum Dd2 growth, SYBR Green, 72 h; series mostly up to 28.9 µM; activity, negative = inhibition: at the top concentration
Outline: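 Readout: SYBR Green fluorescence, 485 nm excitation, 535 nm emission, after ~16 h lysis at 37C. Before that, Dd2-infected red cells (2.5% hematocrit) grew 72 h with compound, 29 uM top final concentration.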
Potency means the concentration at half of the fitted maximal effect.

Structure (SMILES) | activity, negative = inhibition | Potency | outcome
CC(C)Oc1cccc(-c2n[nH]c3c2CC(=O)N(Cc2ccccc2)C3)c1 | – | – | inactive
O=C(c1cc(F)ccc1F)N1CCC2(CC1)CC(N(Cc1ccccc1)C1CC1)CCO2 (configuration not stated) | -7.48% | – | –
Cc1ccc(CN2CCCOCCNC(=O)CC2)o1 | 52.5% | – | –
COc1ccc(CN2CCC3(Cc4ccccc4CNC3=O)C2)cc1OC (configuration not stated) | – | – | inactive
COC[C@@H]1[C@H](NC(=O)C2CCN(C(=O)c3ccncc3)CC2)[C@@H]2CCO[C@H]12 | -6.77% | – | –
OCc1cccc(-c2cc(C3=CCOCC3)c3cncn3c2)c1 | -13.5% [at 44.1 µM] | – | –
CN(C)c1ccc(NC(=O)CSc2nc(-c3ccco3)cc(C(F)(F)F)n2)cc1 | -7.33% | – | –
O=C(Nc1ccc(OC(F)(F)F)cc1)c1cc2c(=O)n3ccccc3nc2s1 | -6.4% | – | –
Cc1ccc(S(=O)(=O)NCc2nc3nc(C)cc(C)n3n2)cc1 | -23.8% | – | –
CCCCNC(=O)C1CCN(C(=O)c2nnn3c2COC(c2ccc(C)cc2)C3)CC1 (configuration not stated) | -5.53% | – | –
CCN(CCCNC(=O)c1cc2cc3cc(OC)ccc3nc2s1)c1ccccc1 | -5.94% | – | –
Cc1ccc(-c2cn3c(n2)sc2cc(C(=O)NCc4cccs4)ccc23)c(C)c1 | – | 11.2 µM (active) | –
Cn1ccnc1C(=O)N1CCCCCCNC(=O)[C@@H]2CCCC[C@@H]21 | -9.02% | – | –
COc1cccc([S+](=O)([O-])N2CCC3(C2)C(=NC2CCCCC2)NC(=O)N3c2cccnc2)c1 (configuration not stated) | -9.4% | – | –
CCc1nc2ccc(C(=O)N3CCN(c4cc(Cl)ccc4C)CC3)cc2nc1CC | – | 11.2 µM (active) | –
O=C(NCC1CC1)C1CCCN(C2CCN(Cc3ccncc3)CC2)C1 (configuration not stated) | -7.77% | – | –
COc1ccc(-c2noc(-c3cccn3CC(=O)Nc3cc(Cl)ccc3OC)n2)cc1F | – | 3.98 µM (active) | –
CN(CCc1noc(C2CN(C(=O)c3cc(F)ccc3F)C2)n1)C(=O)C1CC1 | 3.18% | – | –
COc1cccc(SCC(=O)NCc2cc3n(n2)CCNC3)c1 | -6.36% | – | –
Cc1ccc([C@@H]2CN(C(=O)c3ccco3)[C@@H]3C4CCN(CC4)[C@@H]32)cc1 | – | – | inactive
O=C(NCC1CC1)c1nc2c(o1)CCN(Cc1cccc(F)c1F)CC2 | – | – | inactive
COc1ccccc1-c1cc(-c2cn[nH]c2)c2onc(C)c2n1 | – | – | inactive [at 44.1 µM]
COC(=O)c1ccc(NC(=O)c2cccc3c2C(=O)N(C2CCCCC2)C3)cc1 | 16.6% | – | –
O=C(Cn1ccn2nc(-c3ccccc3)c(CO)c2c1=O)Nc1cc(F)ccc1Cl | 5.55% | – | –

Structure (SMILES) | activity, negative = inhibition | Potency | outcome
CCC(CC)C(=O)NC[C@H]1O[C@H](Cc2cc(-c3ccc(F)cc3)on2)CC[C@@H]1O | – | – | inactive [at 44.1 µM]
COc1ccc(-c2cc3nc4c(c(=O)n3[nH]2)CN(C(=O)c2ccc(C)nc2)CC4)cc1 | -16.8% [at 5.79 µM] | – | –
CC(C)c1noc(-c2cccn3c(CNC(=O)c4ccc(C(C)(C)C)cc4)nnc23)n1 | -0.267% | – | –
O=C(CCc1ccccc1)NCCn1cccc1-c1nc(-c2ccc3c(c2)OCO3)no1 | – | 7.08 µM (active) | –
O=C1OC[C@@H]2CCN(Cc3cnc4ccccc4c3)Cc3ccc(F)cc3N12 | – | 5.62 µM (active) | –
Fc1cccc(CN2CCC(N3CC(OCC4CC4)C34CCCCC4)CC2)c1 (configuration not stated) | – | 0.501 µM (active) | –
COc1cccc(CNCc2c(C(=O)O)n(Cc3ccc(C)cc3)c3cc(C)ccc23)c1OC | – | 10 µM (active) | –
COc1ccc(C(=O)N[C@H](c2cnn(C)c2)C2CC(O)C2)c(F)c1F (some centres not stated) | -3.56% | – | –
CN(C)c1ccc(NC(=O)Cn2nc3n(c2=O)CCCCC3)cc1 | – | – | inactive
COc1ccc(N2CCN(C(=O)c3c(C)oc4nc(C)nc(N5CCCC5)c34)CC2)cc1 | 11.3% | – | –
COc1ccc(Cl)cc1NC(=O)Cn1c(=O)c2ccccc2n2nncc12 | -12.2% | – | –
Cc1ccccc1-c1[nH]nc2ncc(-c3ccccc3)nc12 | – | 3.98 µM (active) | –
CCOCCN1C(=O)COC[C@@H]1[C@H](O)c1ccc(NC(=O)c2cnccn2)cc1 | -2.42% [at 44.1 µM] | – | –
CCN1CCCC1CNC(=O)CCC1CCN(Cc2ccc(Cl)o2)CC1 (configuration not stated) | -22.2% | – | –
CCOc1ccc(CNC(=O)c2cccc(Nc3nc4ccccc4n4nnnc34)c2)cc1OC | – | 11.2 µM (active) | –
O=C1CCN(C(=O)C2CCN(C(=O)NC3CCCCC3)CC2)CCCCCCN1 | -11.1% | – | –
Cc1ccc(NC(=O)CN2c3ccccc3S(=O)(=O)c3ccccc32)cc1F | -2.41% | – | –
COc1ccc(-c2nn3c(-c4ccc(OC)cc4)nnc3c3ccccc23)cc1 | – | – | inactive
COc1ccccc1OCCNC(=O)c1cn2ccnc(-c3ccc(C)cc3)c2n1 | 1.02% | – | –
COc1cc2[nH]c(=O)n(Cc3ccc(C(=O)NCc4ccc(C)cc4)cc3)c(=O)c2cc1OC | -25% | – | –
CCOC(=O)c1ccc(N2C(=O)c3n[nH]c(C)c3C2c2ccc(O)c(OC)c2)cc1 (configuration not stated) | -22.2% | – | –
O=C(c1cnccn1)N1CC2CC(C1)[C@H]1CCCC(=O)N1C2 (some centres not stated) | -6.56% | – | –
Cn1nc2c(c1NC(=O)Cn1nc3c(cc1=O)CCCC3)CSC2 | -25.3% | – | –

From PubChem BioAssay AID1347417 (National Center for Advancing Translational Sciences (NCATS), 2020)
